# Measured values from PubChem BioAssay AID504727 (Broad Institute, 2011).
# Calls of active or inactive are those of the source.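 Rule for the calls: active = fitted half-maximal concentration AC50 at or below ten times the highest valid tested dose, with signal falling as DNA is displaced (actives reach about 34 µM in these data); inconclusive = flat fit at moderate signal loss, or poor fit quality; inactive = the rest, including signal rising instead of falling.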
# Test: DNA intercalators displacing acridine orange, dose response, artefact control for KSHV LANA DNA-binding inhibitor project, biochemical, fluorescence polarization, cherry-picked samples, set 2 (AID 504727);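 for activity change, negative = DNA displacement: 0% = median of neutral control wells and -100% = mitoxantrone positive control wells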
# Settings: AC50: Acridine orange-DNA displacement; series mostly up to 35 µM; activity change, negative = DNA displacement: at the top concentration
Structure (SMILES),AC50,"activity change, negative = DNA displacement"
CCCCn1c(=O)[nH]c2nc3cc(N)ccc3nc2c1=O,3.75 µM (active),–
CS(=O)(=O)Nc1nc2n(n1)C(c1ccccc1)C=C(c1ccc(Br)cc1)N2 (stereo not drawn),18 µM (active),–
O=C(CN(Cc1ccccc1F)C(=O)c1csnn1)NCc1ccc2c(c1)OCO2,–,5.17% (inactive)
CCN(CC(=O)Nc1c(F)cccc1F)C(=O)CCCc1cccs1,–,-3.02% (inactive)
COCCCNc1c2c3c(cccc3[nH]c1=O)C(=O)c1ccccc1-2,0.63 µM (active),–
COc1ccc(NC(=O)Cc2nnc(SCC(=O)Nc3nccs3)n2C)cc1,–,4.06% (inactive)
CCOCCCn1c(SCC(=O)NC(C)(C)C)nc2ccccc2c1=O,–,-0.81% (inactive)
COc1ccc2nc3ccccc3[n+]([O-])c2c1,26 µM (active),–
O=c1ccc2c(-c3ccccc3S(=O)(=O)O)c3ccc(O)c(O)c3oc-2c1O,–,-1.5% (inactive)
O=C(c1cccc(S(=O)(=O)NCc2ccccc2)c1)N1CCN(c2ccccc2Cl)CC1,–,0% (inactive)
CCCc1cc(C(=O)Nc2ccc(C(=O)c3ccc(C)cc3)cc2)n(C)n1,–,5.64% (inactive)
COc1ccc(NS(=O)(=O)c2ccc(C)c(C(=O)N(C)Cc3ccc(OC)cc3OC)c2)cc1,–,2.65% (inactive)
Cc1ccc(C(=O)O)cc1N1C(=O)c2cccc3c([N+](=O)[O-])ccc(c23)C1=O,–,-4.44% (inactive)
S=c1[nH]nc([C@@H]2C[C@H]2c2ccccc2)n1-c1ccccc1Cl,–,2.19% (inactive)
COc1cc(SC)ccc1C(=O)Nc1nc(C)cs1,–,-0.454% (inactive)
N=C1/C(=C/c2ccc(-c3cccc(C(=O)O)c3)o2)C(=O)N=C2SC(CC(=O)N3CCOCC3)=NN12,–,6.55% (inactive)
N=c1ccn(Cc2ccc(Cl)cc2)cc1,–,5.76% (inactive)
CCn1nc(-c2ccccc2)c2nc3ccccc3nc21,24.2 µM (active),–
Cc1c(Cl)cccc1NS(=O)(=O)c1ccc2c(c1)C1C=CCC1C(c1ccc(C(=O)O)cc1)N2 (stereo not drawn),–,-2.24% (inactive)

Structure (SMILES),AC50,"activity change, negative = DNA displacement"
COc1ccccc1CNC(=O)C(=O)NCC1CCCN1S(=O)(=O)c1cccs1 (stereo not drawn),–,1.74% (inactive)
CCCc1nnc(NC(=O)CCC(=O)NCc2ccc(OC)cc2)s1,–,0.474% (inactive)
Cc1cc(C)n(CC(=O)NNC(=O)CC(C)c2ccccc2)n1 (stereo not drawn),–,2.41% (inactive)
O=C(CC1CCCC1)N1CCN(S(=O)(=O)c2ccccc2)CC1,–,3.19% (inactive)
CCC(Sc1ncccc1C(=O)O)C(=O)N1CCCC1 (stereo not drawn),–,6.54% (inactive)
Cc1cccc(N2C(=O)c3cccc4c(N(C)CCO)ccc(c34)C2=O)c1,–,-12.6% (inactive)
Cc1cc(C)n2nc(C(=O)OC(C)C(=O)c3cc(C)c(C)cc3C)nc2n1 (stereo not drawn),–,3.62% (inactive)
CC1Cc2ccccc2N1C(=O)CCS(=O)(=O)c1cccs1 (stereo not drawn),–,6.68% (inactive)
CCn1c(CN2CCCCC2)nc2cc(S(=O)(=O)N3CCCCC3)ccc21,–,7.06% (inactive)
COc1ccc(/C=C/c2cc(C(F)(F)F)[nH]c(=O)n2)cc1OC,–,-1.76% (inactive)
COc1ccc(-c2csc(NC(=O)CSc3nc(C)nc4sc(C(=O)O)c(C)c34)n2)cc1,–,23.2% (inactive)
NC(=S)COc1ccccc1,–,4.19% (inactive)
COc1cc(-c2ccc(Nc3ccccc3C(=O)O)c(OC)c2)ccc1Nc1ccccc1C(=O)O,–,4.89% (inactive)
CC(Oc1ccccc1)c1nnc(N)s1 (stereo not drawn),17.5 µM (active),–
COc1cccc(OCCNc2ccc([N+](=O)[O-])cn2)c1,–,6.5% (inactive)
CCn1c(SCc2nc3sc(C(=O)O)c(C)c3c(=O)[nH]2)nc2ccccc21,–,-11% (inactive)
O=C(CCN1C(=O)/C(=C\c2ccco2)SC1=S)Nc1ccc(C(=O)O)c(O)c1,–,8.25% (inactive)
O=C(/C=C/c1ccco1)Nc1ccccc1C(=O)Nc1cccc(C(=O)O)c1,–,5.18% (inactive)
COC(=O)C1=C(N)OC2=C(C(=O)CCC2)C1c1cccs1 (stereo not drawn),–,6.28% (inactive)
